Screening results (PubChem)
AID504770: growth inhibitors of E. coli YBA685 in a screen for V. cholerae RctB (chromosome II replication) inhibitors | E. coli YBA685 rctB-dependent plasmid, OD600 growth, 3 h; hits give low values | z-score (test concentration not listed) | AID 504770 | actives 0.27% (n = 130,000); in the data active = z-score below about -2, passing the limit was not always enough
CapD inh: CapD enzyme inhibition; AID 492967; purified CapD enzyme, fluorescence intensity read-out; hits give low values; actives 0.23% (n = 140,000); z-score (concentration not given with the values); in the data active = z-score mostly below about -2.9, no sharp cut-off; inactive = mostly above about -1.9
* marks the source's active call; other numbers are inactive results; i = inactive; / = no result given. Only some compounds are listed: those with a hit (about 0.4% of all), similar ones and a draw of the others.

SMILES	AID504770	CapD inh
Cc1ccc(-c2csc(C3=C(O)CN(C4CCCC4)C3=N)n2)cc1	1.2	/
CC1CCN(C(=O)c2ccccc2NC(=O)C(C)(C)C)CC1	-0.4	-0.34
O=C(ON1C(=O)CCC1=O)c1ccc(Br)o1	-0.95	-5.7*
Cc1nnc2c(Nc3ccc(I)cc3)nc3nonc3n12	/	-0.46
N#CC1=C(N)NC(=S)C(C(N)=O)C1c1ccccc1 (centres undefined)	-1.1	-4.5*
O=C(/C=C(\O)c1ccc(Cl)cc1)C(F)(F)F	-4.3*	-2.7
O=C(NCCCN1CCOCC1)c1ccc(NC(=O)c2ccccc2)cc1	-0.75	-0.28
CC(C)(C)SCC(=O)O	0.15	/
COc1cc(NC(=O)C(CC(C)C)NC(=O)C2CCCCC2)cc(OC)c1OC (centres undefined)	-0.9	0.21
O=C1CCCc2nc(N3CCCCC3)sc21	-0.3	-4.3*
CCCn1c(SCC(=O)c2ccccc2)nnc1C(C)C	2.6	/
Cc1csc(SCC(=O)N(C)Cc2ccc(F)cc2)n1	0.45	/
COc1nncc(-c2cnnc(SC)n2)n1	-2*	-1.7
O=c1oc(-c2cccs2)ns1	-0.25	-8.9*
Cc1ccc2c(c1)c(=O)c1ccccc1n2CC(=O)Nc1c(C)cc(Br)cc1C	/	0.72
O=C1NCCC/C1=N/Nc1ccccc1	-0.1	-3.9*
Nc1nc(SC#CC(F)(F)F)ns1	-4.9*	/
Cn1c(=O)sn(-c2ccccc2)c1=O	-5.2*	1.1
Oc1ccc(-c2ncc(-c3ccncc3)c(-c3ccc(C(F)(F)F)cc3)n2)cc1	/	-0.35
Cn1ncc2c(NC3CCCCC3)ncnc21	2.5	0.94
N=C(N)Sc1cn(Cc2ccccc2)c2ccccc12	-1.1	-4.8*
CC(NC(=O)c1ccc(-n2cccc2)cc1)c1ccccc1 (centres undefined)	0.45	/
O=C(O)c1ccc(C2Nc3ccccc3C3C=CCC32)cc1 (centres undefined)	2.5	-7.9*
Cc1nn(-c2ccc(Cl)cc2)c2sc(C(=O)OCCC3CCCCN3C)cc12 (centres undefined)	1.3	/
CCOC(=O)/C(C#N)=C/Nc1cc(C)no1	-0.75	-4.2*
SMILES	AID504770	CapD inh
CCN(CC)c1ccc(/C=C/c2cc(=O)cc(C)o2)cc1	-0.65	/
COC(=O)C1=C(C)OC(N)=C(C#N)C1c1ccc(Br)s1 (centres undefined)	/	-0.2
CC(C#N)Sc1nnc(-c2cccs2)n1CC1CCCO1 (centres undefined)	-0.7	/
CCOc1ccc(C2CC(=O)NC(SCC(=O)Nc3ccc(Cl)cc3)=C2C#N)cc1OC (centres undefined)	/	0.23
O=C(CSc1nc2ccc(NC(=O)c3ccccc3C(=O)N3CCCC3)cc2s1)NC1CCCCC1	/	0.24
COc1ccccc1NC(=O)c1c(NC(=O)c2ccc(C)cc2)sc2c1CCCCC2	/	4.8
O=C1C2C3c4ccccc4C(c4ccccc43)C2C(=O)N1c1ccc(Cl)cc1 (centres undefined)	/	0.025
N#Cc1c(N)nc(SCC(=O)Nc2ccc([N+](=O)[O-])c3ccccc23)c(C#N)c1-c1ccco1	/	-0.015
Cc1cc(C)n(CC(C)O)c(=O)c1C#N (centres undefined)	-0.25	/
COc1cc(OC)nc(C2CCCCC2C(=O)NCc2cccc(C(F)(F)F)c2)n1 (centres undefined)	/	0.11
c1ccc(-c2nc(COc3ncnc4sccc34)cs2)cc1	0.2	/
CC1(C)CC(=O)C2=C(C1)Nc1[nH]n(-c3ccccc3)c(=O)c1C2c1ccco1 (centres undefined)	1.3	-4.6*
CC(C)(C)C(=O)/C=C1\Nc2ccccc2SC1(O)CC(=O)C(C)(C)C (centres undefined)	-1.5	-1.6
COc1ccc2nc(NCc3ccccc3)[nH]c2c1	-1.5	-0.29
CCOc1ccc2c(O)c(C3=Nc4ccccc4C3=O)sc2c1	0.65	/
O=C(Nc1cccc(C(=O)c2ccccc2)c1)c1ccc([N+](=O)[O-])cc1	/	-0.51
O=S(=O)(CCSc1ccc(Cl)cc1)c1ccccc1	0.05	-0.48
O=C1CN(c2cc(Cl)cc(Cl)c2)C(=O)CN1/N=C/c1cccnc1	3.5	-0.81
N#Cc1ccc(Oc2ccccc2)cc1C#N	-0.15	-0.08
Cc1cc2oc(=O)cc(CSc3ncccn3)c2cc1Cl	-3.1*	/
Cn1cccc1/C=N/n1cnnc1	0.3	-5.5*
CCN(C(=O)COc1ccc(C#N)cc1OC)C1CCCCC1	0.05	/
NC(CO)C(=O)N/N=C/c1ccc(O)c(O)c1O (centres undefined)	0.25	-6.9*
CCC(Sc1nc2ncccc2[nH]1)C(=O)N(CC)c1cccc(C)c1 (centres undefined)	-0.5	-0.44
N#CC(C#N)=C(N)/C(C#N)=C\c1ccc(-c2ccccc2)o1	0.35	/
SMILES	AID504770	CapD inh
O=C1NC(=S)N(c2ccc(Br)cc2)C(=O)/C1=C/c1cccn1-c1ccccc1	/	-0.31
Cc1ccc(N/N=C2/CCCNC2=O)cc1	/	-2.7
O=C(NC(Cc1c[nH]c2ccccc12)C(=O)OCc1ccccc1)OCCCc1ccccc1 (centres undefined)	/	-0.77
CSC1=C(C#N)C(=C(C#N)C#N)NC(C)=N1	-0.85	-4.5*
O=Nc1ccc(NNC(=O)c2ccccc2O)cc1	-2.9*	-3.7
COc1cccc2c1Oc1ncccc1N(c1ccc(C(=O)NCCN(C)C)s1)C2	-0.5	17
CC1=C(C#N)C(=O)NC(=O)/C1=C/c1ccc(-c2cccc(C(=O)O)c2)o1	1.1	3.3
CN(C)/C=C/C(=O)c1ccc2c(c1)CCO2	0.95	-6.1*
N#C/C(=C\Nc1ccc(OC(F)(F)F)cc1)c1ccc(OCCCF)cc1	/	-1.9
Cc1ccc(-c2cc(C(N)=O)on2)cc1	-1.3	-5.7*
COC(=O)C1=CN(N(C(C)=O)C(C)=O)C(=O)CC1	-0.95	-9.2*
N#CC1(C#N)[C@H](C(N)=O)[C@H]1c1ccccc1	0.2	0.41
COc1cc(CNC(C)(C)C)ccc1OCC(=O)NC(C)(C)C	0.05	-0.38
CCOc1ccccc1COC(=O)Cc1coc2cc(O)ccc12	-0.3	/
N/C(=N\OC(=O)Cc1ccccc1)c1ccncc1	-0.45	/
O=C1CCCC2=C1C(c1cccs1)Nc1ccccc1N2 (centres undefined)	0.05	-3.5*
CCOC(=O)c1nc(NCCCN2CCc3ccccc3C2)c2ccccc2n1	1.8	0.25
O=C(COC(=O)c1ccc(Br)cc1)NCc1ccccc1	-0.1	0.26
CCN(CCC#N)c1ccc(/C=C(\C#N)C(=O)NC(C)C)c(C)c1	0.8	/
CN1C(=O)/C(=C/c2ccc(I)o2)C(=O)NC1=S	1.1	-9.7*
CC(C)Cn1cc(C(=O)NCc2cccnc2)c2c3ccccc3n(C)c2c1=O	0.6	47
COc1cccc(N/C=C(\C#N)c2ccc(Cl)cc2)c1	-0.5	-1.2
CCOC(=O)c1c(C)[nH]c(C(=O)Nc2ccc(C)cc2)c1C	-0.15	/
CCn1c2ccccc2c2cc(CN3CCC(NC(=O)OCc4cc(OC)c(OC)cc4[N+](=O)[O-])C3)ccc21 (centres undefined)	/	1.4
O=C(O)/C=C1\SC(=O)N(c2ccccc2)C1=O	0.35	/
C/C(=N/O)C1C(=O)c2ccccc2C1=O	1.5	-4.3*
